Compound activity deposited in PubChem by National Center for Advancing Translational Sciences (NCATS).
Shown are actives, neighbours in structure and some others; about 12% of the full set was active somewhere.
BAZ2B inh: BAZ2B (human) inhibition; AID 504333; 4.4% of 360,000 active; AlphaScreen BAZ2B-H3K14Ac peptide displacement; Q9UIF8; Potency, µM (doses to about 114 µM), inactives show at the highest dose activity change, negative = inhibition, actives largely listed as inhibitors; note: % is set by controls: 0 for no effect and ±100 for the full control effect; nearly all actives have a fitted effect of over 60% in size
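AlphaScreen displacement of biotin-H3(5-23)K14Ac peptide (50 nM final) from BAZ2B (50 nM final) in PBS pH 7.4, 0.01% Tween-20; complex preformed 30 min RT, then compounds (top 110 uM) 30 min RT, beads 20 min dark.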
Sfp inh: blocks B. subtilis Sfp PPTase activity; Biochemical Sfp PPTase activity, qHTS; Potency, µM, inactives show largest response in the series, negative = inhibition, most hits filed as inhibitors; 3.5% of 310,000 active;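 note: the enzyme is Sfp with the accession as filed and its product quenches rhodamine fluorescence; 0% = enzyme reaction without inhibitor and -100% = no enzyme wells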
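Step 1, compound plus 15 nM Sfp-PPTase, 15 min, room temperature. Step 2, add rhodamine-CoA (5 uM) and BHQ-2-YbbR (12.5 uM). Step 3, read 525/598 nm fluorescence at 0 and 30 min.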
G9a inh: G9a (human) methyltransferase inhibition; AID 504332; Potency, µM (series often up to 102 µM), for the others: top-dose activity, negative = inhibition, hits mostly inhibitors; 8.8% of 350,000 active; Q96KQ7; G9a H3K9 monomethylation, AlphaScreen, 2 h; note: % is set by controls: 0 for no effect and ±100 for the full control effect; nearly all actives have a fitted effect of over 75% in size
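Signal arises when biotinylated H3K9 peptide, once monomethylated, bridges streptavidin donor and antibody-captured acceptor beads. Enzyme at 20 nM was preincubated 15 min with test compounds; peptide 500 nM and SAM 20 uM then reacted for 2 h.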
JMJD2A Tudor inh: JMJD2A Tudor domain (human) inhibition; Potency, µM (series often up to 114 µM), without a hit: top-dose activity change, negative = inhibition, most hits filed as inhibitors; AlphaScreen JMJD2A-Tudor / H3K4me3 peptide binding; O75164; 4.4% of 390,000 active; note: % is set by controls: 0 for no effect and ±100 for the full control effect; nearly all actives have a fitted effect of over 50% in size
Target sequence (O75164 whole entry, looked up, the tested form may be a part): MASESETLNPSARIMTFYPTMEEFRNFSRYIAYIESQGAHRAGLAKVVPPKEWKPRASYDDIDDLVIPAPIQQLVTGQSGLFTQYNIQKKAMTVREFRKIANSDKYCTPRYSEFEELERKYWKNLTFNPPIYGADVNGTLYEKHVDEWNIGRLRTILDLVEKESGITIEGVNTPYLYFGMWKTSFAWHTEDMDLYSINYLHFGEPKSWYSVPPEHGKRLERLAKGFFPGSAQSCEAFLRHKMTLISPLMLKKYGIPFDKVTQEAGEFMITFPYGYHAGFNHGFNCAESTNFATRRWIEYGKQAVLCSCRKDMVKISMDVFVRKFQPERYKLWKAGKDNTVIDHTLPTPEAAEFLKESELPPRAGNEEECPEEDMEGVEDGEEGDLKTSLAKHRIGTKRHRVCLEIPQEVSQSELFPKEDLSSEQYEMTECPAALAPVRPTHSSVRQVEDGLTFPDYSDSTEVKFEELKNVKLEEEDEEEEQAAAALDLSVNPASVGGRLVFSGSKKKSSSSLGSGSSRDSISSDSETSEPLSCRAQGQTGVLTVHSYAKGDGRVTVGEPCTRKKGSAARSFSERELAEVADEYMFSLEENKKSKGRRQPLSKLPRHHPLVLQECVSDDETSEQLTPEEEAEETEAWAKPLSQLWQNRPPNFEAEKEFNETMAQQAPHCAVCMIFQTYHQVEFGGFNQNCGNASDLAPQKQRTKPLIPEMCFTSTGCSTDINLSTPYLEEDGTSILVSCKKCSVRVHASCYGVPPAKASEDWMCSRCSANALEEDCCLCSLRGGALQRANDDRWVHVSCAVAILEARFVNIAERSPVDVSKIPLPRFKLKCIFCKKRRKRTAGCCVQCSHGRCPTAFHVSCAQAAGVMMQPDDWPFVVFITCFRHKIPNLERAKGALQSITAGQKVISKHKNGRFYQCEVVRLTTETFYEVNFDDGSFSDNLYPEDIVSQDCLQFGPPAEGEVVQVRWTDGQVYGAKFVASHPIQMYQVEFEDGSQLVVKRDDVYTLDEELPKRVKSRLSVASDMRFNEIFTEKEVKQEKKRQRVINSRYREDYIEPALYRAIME
TDP1 inh: inhibitors of human tyrosyl-DNA phosphodiesterase TDP1; Q9NUW8; recombinant TDP1, AlphaScreen DNA substrate cleavage; 0.28% of 350,000 active; Potency, µM (highest dose often 130 µM), for the others: at the highest dose activity change, negative = inhibition, usual class: inhibitors; note: % is set by controls: 0 for no effect and ±100 for the full control effect; nearly all actives have a fitted effect of over 40% in size
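Steps: enzyme plus compound, 15 min RT; add biotin/phosphotyrosine-FITC oligonucleotide (15 nM final), react 5 min; add donor/acceptor beads (10 ug/ml final), 10 min; read AlphaScreen. Tdp1 at 1 nM final.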
HP1b binding inh: blocks HP1-beta chromodomain binding to methylated histone tails. AlphaScreen HP1-beta / biotin-H3K9me3 peptide binding. Potency, µM (doses to about 114 µM), for the others: at the top dose activity change, negative = inhibition, actives largely listed as inhibitors. P83916. 0.56% of 390,000 active. AID 540317; note: nearly all actives have a fitted effect of over 70% in size
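Compound inhibition of the preformed complex between 50 nM HP1-beta and 50 nM biotinylated H3K9me3 peptide was read by AlphaScreen. Buffer was PBS pH 7.4 with 0.01% Tween-20. Incubations ran 30 min at room temperature, with 10 ug/mL donor/acceptor beads.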
Active calls of the source: *; ? = inconclusive; . = no result shown; ! = not confirmed by another sample; [ ] = another dose, or the depositor's remark. Calls come from the whole dose curve; as a rule, active = well fitted curve in the direction sought with a large enough effect; inconclusive = small, poorly fitted or top-dose-only effect, or another doubt; inactive = no such curve, though single readings can be large; an effect the other way counts as inactive or inconclusive. Potency is the fitted concentration of half-maximal effect.

SMILES | BAZ2B inh | Sfp inh | G9a inh | JMJD2A Tudor inh | TDP1 inh | HP1b binding inh
CC(C)(C)C1CCc2c(sc(NC(=O)C3CCCO3)c2C(N)=O)C1 (centres undefined) | ? | -13% | 22%[0.501 µM] | ? | 2% | -17%
COc1cc(/C=N/Nc2nc(C)cc(C)n2)ccc1OC(=O)c1ccco1 | -23% | 4% | 4%[59 µM] | -1% | 5% | 31%
CC(C)C(c1nnnn1Cc1ccco1)N1CCN(C2CCCC2)CC1 (centres undefined) | -4% | 9% | -12%[59 µM] | 5% | 2% | 39%
Cn1c(-c2ccco2)n[nH]c1=S | -13% | -14% | 4.5µM* | 7.9µM* | -9% | 22%
COCCn1c(C)c(C)c(S(=O)(=O)c2ccccc2)c1N | ? | -17% | 35µM* | -15% | . | 50%
CCCCn1c(N)c(N(Cc2ccccc2OC)C(=O)c2cc(=O)[nH]c3ccccc23)c(=O)[nH]c1=O | 34% | . | 35µM* | -12% | 0% | 6%
COCCn1c(C)cc(O)c(C(c2ccccc2)N2CCN(CCO)CC2)c1=O (centres undefined) | -3% | . | ? | 2% | 3% | 23%[57 µM]
COc1ccc(N2C(=O)CC(NCCNc3ccc([N+](=O)[O-])cn3)C2=O)cc1 (centres undefined) | -22% | -10% | 6.3µM* | -18% | 2% | 23%
COc1ccc(Cl)cc1NC(=S)NNC(=O)c1cccs1 | -29% | 16% | 28µM* | ? | 5% | 1%
Clc1cccc(CSc2nc3ccncc3[nH]2)c1 | 2% | ? | ? | -7% | 3% | 39%
Cc1nn(-c2ccccn2)c2c1C(c1ccsc1)C1=C(CCCC1=O)N2 (centres undefined) | -36% | 6% | ? | -24% | 7% | 16%
CC1=CC(=O)Nc2ccccc2S1 | . | . | . | -26% | . | 0%
O=C(O)c1ccc(N2CCc3ccccc32)c([N+](=O)[O-])c1 | ? | 11% | ? | -30% | . | -4%
C[C@H]1Cc2c(-c3ccccc3)nc3c(c2CO1)CN(C(=O)NCc1ccco1)CC3 | . | -26% | . | . | 18%[12.3 µM] | .
O=C(c1cc2nc(-c3ccco3)cc(C(F)(F)F)n2n1)N1CCN(c2ccc(F)cc2)CC1 | -33% | -16% | -4%[12.7 µM] | ? | 5% | 0%
Cc1onc(-c2ccccc2)c1C(=O)NC(=S)NNC(=O)c1ccc(O)cc1O | 22µM* | 23% | ? | 79µM* | 8% | -15%
C#CCN1C(C)=C(C(=O)OC)C(c2cccc([N+](=O)[O-])c2)C(C(=O)OCC)=C1C (centres undefined) | -29% | . | 11µM*! | -32% | 12%[56.1 µM] | 7%
N#CC1=C(N)SC(N)=C(C#N)C1CCC1CCCCC1 | -10% | ? | ? | . | 8% | .
O=C(CSc1ccc(-c2cccc([N+](=O)[O-])c2)nn1)NCc1ccccc1 | -5% | -14% | 3% | -13% | 5% | 1%
Cc1ccc(C(c2nnnn2C2CCCC2)N2c3ccccc3CC2C)cc1 (centres undefined) | -11% | 9% | 71µM* | -17% | 0% | 26%
Cn1c(=O)c2c(ncn2CCOc2cccc(Br)c2)n(C)c1=O | 0% | 9% | 21% | 5% | . | 50%
CCn1c2c(c(=O)n3ncc(C(=O)Nc4ccc(Cl)cc4C)c13)CN(Cc1ccc(OC)cc1)CC2 | -21% | . | -7%[59 µM] | -26% | 5% | 13%[57 µM]
CSc1nsc(/C=C/Nc2ccc(F)cc2F)c1C#N | ? | -1% | 32µM* | ? | 7% | -25%
COc1ccc(N=c2scc(C)n2CCCN2CCCC2=O)cc1 | . | 3% | ? | -16% | 5% | 36%
Cc1ccc(OCCC(=O)OCC(=O)c2c(N)n(C)c(=O)n(C)c2=O)cc1 | 4% | . | -2%[0.501 µM] | -5% | 2% | 11%
COc1ccccc1CNC(=O)COC(=O)CNS(=O)(=O)c1ccc(C)cc1 | -26% | 28µM* | 71µM* | -19% | 8% | 9%
COc1cccc2sc(NC(=O)c3ccc4c(c3)OCCO4)nc12 | 5% | . | 5%[59 µM] | -34% | 5% | 17%[57 µM]
O=C(OCc1ccccc1)c1ccc2c(c1)-c1ccccc1C2=O | -29% | 3% | 5µM* | -29% | 5% | -3%
